# Legend:
# [1] = biological target: Sphingosine kinase 1 (Homo sapiens) (UniProt Q9NYA1); settings: at 1 µM;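 note: mean SPHK1 inhibition value reported from the GSK PKIS kinase panel screen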
# [2] = biological target: T1, Sphingosine kinase 2 (Homo sapiens) (UniProt Q9NRA0); settings: at 0.1 µM
# T1 sequence (whole entry): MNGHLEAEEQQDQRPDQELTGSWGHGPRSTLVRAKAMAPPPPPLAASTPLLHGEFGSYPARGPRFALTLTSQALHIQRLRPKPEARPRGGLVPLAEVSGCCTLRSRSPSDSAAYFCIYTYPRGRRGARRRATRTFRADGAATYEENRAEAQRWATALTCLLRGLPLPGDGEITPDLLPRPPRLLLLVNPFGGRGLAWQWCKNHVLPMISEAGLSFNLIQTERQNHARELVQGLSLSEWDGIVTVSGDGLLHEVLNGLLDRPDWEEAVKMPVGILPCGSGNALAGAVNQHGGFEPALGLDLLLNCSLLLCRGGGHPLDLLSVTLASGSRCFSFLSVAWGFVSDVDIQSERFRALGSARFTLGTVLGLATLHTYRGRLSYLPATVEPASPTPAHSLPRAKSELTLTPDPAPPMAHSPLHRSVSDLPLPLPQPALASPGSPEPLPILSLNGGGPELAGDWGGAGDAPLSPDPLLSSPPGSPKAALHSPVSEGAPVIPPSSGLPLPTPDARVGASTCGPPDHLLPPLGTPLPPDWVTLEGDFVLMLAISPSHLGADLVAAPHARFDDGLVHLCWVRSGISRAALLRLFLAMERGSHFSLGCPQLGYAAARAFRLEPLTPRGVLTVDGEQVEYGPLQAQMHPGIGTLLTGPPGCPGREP
# [3] = biological target: T1, Sphingosine kinase 2 (Homo sapiens); settings: at 1 µM
# [4] = biological target: Casein kinase II subunit alpha (Homo sapiens) (UniProt P68400); settings: at 0.1 µM
# [5] = biological target: Casein kinase II subunit alpha (Homo sapiens) (UniProt P68400); settings: at 1 µM
# [6] = biological target: T2, Inhibitor of nuclear factor kappa-B kinase subunit alpha (Homo sapiens) (UniProt O15111); settings: at 0.1 µM
# T2 sequence (whole entry): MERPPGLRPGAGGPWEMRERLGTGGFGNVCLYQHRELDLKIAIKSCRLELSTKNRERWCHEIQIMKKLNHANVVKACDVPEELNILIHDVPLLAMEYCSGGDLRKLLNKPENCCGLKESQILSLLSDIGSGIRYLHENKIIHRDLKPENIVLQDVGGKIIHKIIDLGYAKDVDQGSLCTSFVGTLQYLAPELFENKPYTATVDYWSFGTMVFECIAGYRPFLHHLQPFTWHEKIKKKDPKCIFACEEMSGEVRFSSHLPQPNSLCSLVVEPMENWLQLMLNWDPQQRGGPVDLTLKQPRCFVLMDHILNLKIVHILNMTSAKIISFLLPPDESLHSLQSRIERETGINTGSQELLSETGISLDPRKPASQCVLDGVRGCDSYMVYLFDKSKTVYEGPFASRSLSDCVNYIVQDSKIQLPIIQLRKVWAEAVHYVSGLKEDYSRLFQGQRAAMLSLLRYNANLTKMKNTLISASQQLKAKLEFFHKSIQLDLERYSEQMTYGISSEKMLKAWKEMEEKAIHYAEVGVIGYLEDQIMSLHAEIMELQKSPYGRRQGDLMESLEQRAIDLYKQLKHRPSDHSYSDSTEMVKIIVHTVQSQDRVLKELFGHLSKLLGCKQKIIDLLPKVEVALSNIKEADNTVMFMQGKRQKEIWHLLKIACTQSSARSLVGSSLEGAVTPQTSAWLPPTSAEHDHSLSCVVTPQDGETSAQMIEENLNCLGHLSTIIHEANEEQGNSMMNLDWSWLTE
# [7] = biological target: T2, Inhibitor of nuclear factor kappa-B kinase subunit alpha (Homo sapiens); settings: at 1 µM
# [8] = biological target: T3, Inhibitor of nuclear factor kappa-B kinase subunit beta (Homo sapiens) (UniProt O14920); settings: at 0.1 µM
# T3 sequence (whole entry): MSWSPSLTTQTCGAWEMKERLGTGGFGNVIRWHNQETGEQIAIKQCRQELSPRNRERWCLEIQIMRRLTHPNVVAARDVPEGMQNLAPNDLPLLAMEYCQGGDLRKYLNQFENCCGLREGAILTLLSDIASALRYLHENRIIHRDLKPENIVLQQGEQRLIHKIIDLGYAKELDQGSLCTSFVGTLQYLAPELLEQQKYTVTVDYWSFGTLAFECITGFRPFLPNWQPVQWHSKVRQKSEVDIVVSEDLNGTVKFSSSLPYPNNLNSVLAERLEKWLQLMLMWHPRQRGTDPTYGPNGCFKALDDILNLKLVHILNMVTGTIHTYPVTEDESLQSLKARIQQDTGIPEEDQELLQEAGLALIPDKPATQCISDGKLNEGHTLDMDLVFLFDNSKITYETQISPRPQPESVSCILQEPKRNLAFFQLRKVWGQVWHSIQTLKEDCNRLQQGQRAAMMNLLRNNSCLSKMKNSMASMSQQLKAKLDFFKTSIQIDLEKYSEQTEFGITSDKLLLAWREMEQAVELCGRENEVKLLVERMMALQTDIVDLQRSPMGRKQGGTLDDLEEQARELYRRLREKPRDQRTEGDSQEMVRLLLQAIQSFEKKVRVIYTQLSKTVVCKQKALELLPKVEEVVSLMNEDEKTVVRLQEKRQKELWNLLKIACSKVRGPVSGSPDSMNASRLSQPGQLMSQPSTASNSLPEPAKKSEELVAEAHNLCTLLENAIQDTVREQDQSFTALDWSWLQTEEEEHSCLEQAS
# [9] = biological target: T3, Inhibitor of nuclear factor kappa-B kinase subunit beta (Homo sapiens); settings: at 1 µM
# [10] = biological target: T4, Inhibitor of nuclear factor kappa-B kinase subunit epsilon (Homo sapiens) (UniProt Q14164); settings: at 0.1 µM
# T4 sequence (whole entry): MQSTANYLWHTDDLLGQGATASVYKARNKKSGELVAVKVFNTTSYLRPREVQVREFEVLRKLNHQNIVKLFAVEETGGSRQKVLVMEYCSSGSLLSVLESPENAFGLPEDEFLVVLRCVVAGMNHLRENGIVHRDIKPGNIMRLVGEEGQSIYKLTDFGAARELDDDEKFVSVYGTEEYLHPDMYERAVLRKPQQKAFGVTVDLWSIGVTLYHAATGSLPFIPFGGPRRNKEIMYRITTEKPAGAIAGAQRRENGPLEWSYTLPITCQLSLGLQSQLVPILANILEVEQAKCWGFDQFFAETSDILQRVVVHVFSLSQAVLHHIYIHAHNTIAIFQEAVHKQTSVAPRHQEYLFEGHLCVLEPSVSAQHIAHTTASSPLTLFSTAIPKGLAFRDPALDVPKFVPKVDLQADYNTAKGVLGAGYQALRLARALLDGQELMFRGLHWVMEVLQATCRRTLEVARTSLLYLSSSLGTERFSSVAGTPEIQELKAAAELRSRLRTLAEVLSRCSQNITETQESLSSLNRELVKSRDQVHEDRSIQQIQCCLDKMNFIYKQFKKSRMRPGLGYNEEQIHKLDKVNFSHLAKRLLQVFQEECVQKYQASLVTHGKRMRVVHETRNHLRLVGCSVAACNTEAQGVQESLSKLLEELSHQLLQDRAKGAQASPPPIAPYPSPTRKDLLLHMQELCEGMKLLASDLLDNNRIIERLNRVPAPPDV
# [11] = biological target: T4, Inhibitor of nuclear factor kappa-B kinase subunit epsilon (Homo sapiens); settings: at 1 µM
# [12] = biological target: T5, Serine/threonine-protein kinase Nek1 (Homo sapiens) (UniProt Q96PY6); settings: at 0.1 µM
# T5 sequence (whole entry): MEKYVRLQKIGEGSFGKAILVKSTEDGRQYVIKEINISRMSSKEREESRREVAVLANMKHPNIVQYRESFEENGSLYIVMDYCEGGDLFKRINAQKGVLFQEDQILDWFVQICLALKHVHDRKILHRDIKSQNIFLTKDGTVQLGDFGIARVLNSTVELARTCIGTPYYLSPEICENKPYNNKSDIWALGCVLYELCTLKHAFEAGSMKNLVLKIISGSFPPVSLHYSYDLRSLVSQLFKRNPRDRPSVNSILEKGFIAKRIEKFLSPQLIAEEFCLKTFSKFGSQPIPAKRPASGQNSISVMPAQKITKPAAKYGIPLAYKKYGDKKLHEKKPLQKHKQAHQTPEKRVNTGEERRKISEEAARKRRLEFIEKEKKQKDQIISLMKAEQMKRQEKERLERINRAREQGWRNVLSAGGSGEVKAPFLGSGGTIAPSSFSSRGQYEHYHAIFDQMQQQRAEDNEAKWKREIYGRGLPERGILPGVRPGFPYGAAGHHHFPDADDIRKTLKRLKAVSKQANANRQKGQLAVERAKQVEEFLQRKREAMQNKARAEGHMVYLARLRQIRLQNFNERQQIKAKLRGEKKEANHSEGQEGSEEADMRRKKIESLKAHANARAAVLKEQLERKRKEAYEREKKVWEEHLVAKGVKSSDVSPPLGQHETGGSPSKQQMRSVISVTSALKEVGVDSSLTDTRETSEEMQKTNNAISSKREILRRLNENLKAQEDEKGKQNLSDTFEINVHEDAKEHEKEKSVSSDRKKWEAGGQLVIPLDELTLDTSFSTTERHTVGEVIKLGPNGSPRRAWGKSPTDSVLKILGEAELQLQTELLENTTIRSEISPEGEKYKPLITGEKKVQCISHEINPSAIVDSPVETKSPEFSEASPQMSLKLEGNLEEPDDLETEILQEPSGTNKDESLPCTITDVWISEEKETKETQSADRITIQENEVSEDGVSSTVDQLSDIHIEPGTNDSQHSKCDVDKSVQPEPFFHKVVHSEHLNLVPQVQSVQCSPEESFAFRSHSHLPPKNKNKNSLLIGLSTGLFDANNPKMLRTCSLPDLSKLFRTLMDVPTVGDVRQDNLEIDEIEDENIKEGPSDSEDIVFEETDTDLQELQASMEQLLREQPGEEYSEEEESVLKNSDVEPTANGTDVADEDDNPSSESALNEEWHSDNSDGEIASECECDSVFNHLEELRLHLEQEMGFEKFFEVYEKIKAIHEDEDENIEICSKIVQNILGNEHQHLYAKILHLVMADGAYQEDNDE
# [13] = biological target: T5, Serine/threonine-protein kinase Nek1 (Homo sapiens); settings: at 1 µM
# [14] = biological target: T6, Serine/threonine-protein kinase Nek2 (Homo sapiens) (UniProt P51955); settings: at 0.1 µM
# T6 sequence (whole entry): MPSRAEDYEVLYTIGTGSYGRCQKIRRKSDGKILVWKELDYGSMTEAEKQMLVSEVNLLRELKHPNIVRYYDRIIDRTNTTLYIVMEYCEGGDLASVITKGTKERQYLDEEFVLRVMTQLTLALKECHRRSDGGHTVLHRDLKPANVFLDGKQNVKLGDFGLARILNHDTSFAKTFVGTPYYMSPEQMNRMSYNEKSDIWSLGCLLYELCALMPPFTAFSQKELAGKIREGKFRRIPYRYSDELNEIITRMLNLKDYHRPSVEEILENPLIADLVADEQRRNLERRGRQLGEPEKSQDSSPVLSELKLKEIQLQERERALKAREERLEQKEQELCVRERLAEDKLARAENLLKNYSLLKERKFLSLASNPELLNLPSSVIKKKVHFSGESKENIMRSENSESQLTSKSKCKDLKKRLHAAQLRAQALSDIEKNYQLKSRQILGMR
# [15] = biological target: T6, Serine/threonine-protein kinase Nek2 (Homo sapiens); settings: at 1 µM
# [16] = biological target: Serine/threonine-protein kinase Nek6 (Homo sapiens) (UniProt Q9HC98); settings: at 0.1 µM
# [17] = biological target: Serine/threonine-protein kinase Nek6 (Homo sapiens) (UniProt Q9HC98); settings: at 1 µM
# [18] = biological target: Serine/threonine-protein kinase Nek7 (Homo sapiens) (UniProt Q8TDX7); settings: at 0.1 µM
# [19] = biological target: Serine/threonine-protein kinase Nek7 (Homo sapiens) (UniProt Q8TDX7); settings: at 1 µM
# [20] = biological target: T7, Serine/threonine-protein kinase Nek9 (Homo sapiens) (UniProt Q8TD19); settings: at 0.1 µM;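 note: reported value is the mean percent inhibition of NEK9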
# T7 sequence (whole entry): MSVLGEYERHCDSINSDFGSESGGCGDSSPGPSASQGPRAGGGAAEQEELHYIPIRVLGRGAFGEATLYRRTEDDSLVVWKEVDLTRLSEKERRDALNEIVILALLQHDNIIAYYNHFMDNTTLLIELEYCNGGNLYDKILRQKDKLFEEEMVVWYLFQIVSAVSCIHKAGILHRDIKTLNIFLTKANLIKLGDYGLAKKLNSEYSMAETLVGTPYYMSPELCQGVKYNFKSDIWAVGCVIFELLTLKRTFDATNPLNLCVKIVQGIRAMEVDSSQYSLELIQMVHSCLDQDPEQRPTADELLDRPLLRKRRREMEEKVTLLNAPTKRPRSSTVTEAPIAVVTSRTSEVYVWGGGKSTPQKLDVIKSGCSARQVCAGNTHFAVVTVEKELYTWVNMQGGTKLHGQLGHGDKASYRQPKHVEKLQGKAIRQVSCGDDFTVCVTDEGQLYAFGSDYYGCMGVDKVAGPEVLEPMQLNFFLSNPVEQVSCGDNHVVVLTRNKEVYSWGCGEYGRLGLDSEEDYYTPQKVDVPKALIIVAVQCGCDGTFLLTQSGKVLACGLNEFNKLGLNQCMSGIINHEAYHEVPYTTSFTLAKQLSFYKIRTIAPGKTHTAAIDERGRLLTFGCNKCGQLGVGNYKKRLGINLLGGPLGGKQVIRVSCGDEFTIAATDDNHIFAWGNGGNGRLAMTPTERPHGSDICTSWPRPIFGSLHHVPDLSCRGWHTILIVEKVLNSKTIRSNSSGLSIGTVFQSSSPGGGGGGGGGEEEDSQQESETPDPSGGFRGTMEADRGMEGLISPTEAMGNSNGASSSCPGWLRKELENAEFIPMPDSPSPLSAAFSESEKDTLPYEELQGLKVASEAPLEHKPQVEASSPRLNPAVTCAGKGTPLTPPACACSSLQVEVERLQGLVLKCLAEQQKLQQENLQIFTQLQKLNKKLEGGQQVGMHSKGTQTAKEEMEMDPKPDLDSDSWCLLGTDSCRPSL
# Sequence of Casein kinase II subunit alpha (Homo sapiens) (P68400 whole entry, looked up): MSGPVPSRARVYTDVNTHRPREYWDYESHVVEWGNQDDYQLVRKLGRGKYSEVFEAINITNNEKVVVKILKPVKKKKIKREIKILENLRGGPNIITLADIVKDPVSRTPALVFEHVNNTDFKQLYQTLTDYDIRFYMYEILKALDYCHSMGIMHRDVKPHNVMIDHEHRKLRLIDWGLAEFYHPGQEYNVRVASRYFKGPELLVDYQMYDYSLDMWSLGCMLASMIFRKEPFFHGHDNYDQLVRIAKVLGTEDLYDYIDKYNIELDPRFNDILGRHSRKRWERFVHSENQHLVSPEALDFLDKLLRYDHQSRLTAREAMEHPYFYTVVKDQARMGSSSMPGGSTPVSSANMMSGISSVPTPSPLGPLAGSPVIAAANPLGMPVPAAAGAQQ
# Sequence of Serine/threonine-protein kinase Nek6 (Homo sapiens) (Q9HC98 whole entry): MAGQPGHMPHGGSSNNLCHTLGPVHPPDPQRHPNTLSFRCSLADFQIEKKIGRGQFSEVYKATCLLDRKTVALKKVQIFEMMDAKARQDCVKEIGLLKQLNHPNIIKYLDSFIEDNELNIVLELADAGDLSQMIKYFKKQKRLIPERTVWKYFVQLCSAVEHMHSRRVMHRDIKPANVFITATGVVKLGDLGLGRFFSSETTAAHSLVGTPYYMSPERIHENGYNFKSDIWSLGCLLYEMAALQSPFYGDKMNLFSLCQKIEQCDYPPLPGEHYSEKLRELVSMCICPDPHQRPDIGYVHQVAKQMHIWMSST
# Sequence of Serine/threonine-protein kinase Nek7 (Homo sapiens) (Q8TDX7 whole entry, looked up): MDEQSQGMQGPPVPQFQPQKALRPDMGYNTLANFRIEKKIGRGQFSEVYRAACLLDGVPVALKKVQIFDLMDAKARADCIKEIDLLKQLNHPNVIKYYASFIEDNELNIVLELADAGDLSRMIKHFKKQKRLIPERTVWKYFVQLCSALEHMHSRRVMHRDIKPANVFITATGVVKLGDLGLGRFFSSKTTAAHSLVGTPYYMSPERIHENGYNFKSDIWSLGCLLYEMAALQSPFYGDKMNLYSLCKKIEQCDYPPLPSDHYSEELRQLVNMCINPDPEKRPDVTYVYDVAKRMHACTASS
# Sequence of Sphingosine kinase 1 (Homo sapiens) (Q9NYA1 whole entry): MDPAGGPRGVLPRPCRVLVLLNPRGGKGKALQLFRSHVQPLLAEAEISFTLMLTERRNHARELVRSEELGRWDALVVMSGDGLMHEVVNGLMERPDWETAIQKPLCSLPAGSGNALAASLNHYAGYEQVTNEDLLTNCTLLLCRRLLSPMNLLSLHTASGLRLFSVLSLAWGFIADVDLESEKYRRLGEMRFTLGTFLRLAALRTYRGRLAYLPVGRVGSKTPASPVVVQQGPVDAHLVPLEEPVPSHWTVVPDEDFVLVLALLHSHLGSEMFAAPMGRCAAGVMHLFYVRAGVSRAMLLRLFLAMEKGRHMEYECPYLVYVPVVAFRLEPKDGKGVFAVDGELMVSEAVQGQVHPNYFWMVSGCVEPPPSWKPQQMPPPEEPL
smiles,measurement,setting,value
NS(=O)(=O)c1ccc(-c2cc3ccncc3cc2OCc2ccccc2)cc1,inhibition,[1],-2.02%
same,inhibition,[2],-0.23%
same,inhibition,[3],1%
same,inhibition,[4],5.15%
same,inhibition,[5],12.6%
same,inhibition,[6],0.99%
same,inhibition,[7],8.71%
same,inhibition,[8],8.26%
same,inhibition,[9],21.9%
same,inhibition,[10],5.72%
same,inhibition,[11],2.21%
same,inhibition,[12],2.31%
same,inhibition,[13],2.44%
same,inhibition,[14],3.99%
same,inhibition,[15],3.04%
same,inhibition,[16],3.18%
same,inhibition,[17],3.3%
same,inhibition,[18],5.28%
same,inhibition,[19],4.88%
same,inhibition,[20],9.27%
